Screens: PubChem BioAssay, National Center for Advancing Translational Sciences (NCATS)
SW480 rereplic: A quantitative high throughput screen for small molecules that induce DNA re-replication in SW480 colon adenocarcinoma cells | SW480 DNA re-replication, Hoechst DNA content imaging, 48 h | Potency, µM (doses to about 46.1 µM), actives largely listed as activators | 1.8% of 340,000 active; further: nearly all actives have a fitted effect of over 55% in size
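Per well, 250 cells were exposed to pinned compound for 48 hr. Nuclear DNA was visualised with Hoechst (40 min, 37 C) and total object intensity recorded by fluorescence scanning.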
MCF10A rereplic: A quantitative high throughput screen for small molecules that induce DNA re-replication in MCF 10a normal breast cells; MCF 10A DNA re-replication, Hoechst nuclear intensity, 48 h; Potency, µM (highest dose often 46.1 µM), hits mostly activators; 2.9% of 350,000 active; further: nearly all actives have a fitted effect of over 50% in size
ASM inhibitor: Inhibitors of Secretory Acid Sphingomyelinase (S-ASM): qHTS. Sphingomyelin phosphodiesterase (Homo sapiens), P17405. placental ASM, HMU-PC fluorogenic substrate, 60 min. Potency, µM (top dose mostly 57.5 µM), usual class: inhibitors. 0.006% of 340,000 active. AID 504937, 2011
Target sequence (P17405 47-631 limits assumed): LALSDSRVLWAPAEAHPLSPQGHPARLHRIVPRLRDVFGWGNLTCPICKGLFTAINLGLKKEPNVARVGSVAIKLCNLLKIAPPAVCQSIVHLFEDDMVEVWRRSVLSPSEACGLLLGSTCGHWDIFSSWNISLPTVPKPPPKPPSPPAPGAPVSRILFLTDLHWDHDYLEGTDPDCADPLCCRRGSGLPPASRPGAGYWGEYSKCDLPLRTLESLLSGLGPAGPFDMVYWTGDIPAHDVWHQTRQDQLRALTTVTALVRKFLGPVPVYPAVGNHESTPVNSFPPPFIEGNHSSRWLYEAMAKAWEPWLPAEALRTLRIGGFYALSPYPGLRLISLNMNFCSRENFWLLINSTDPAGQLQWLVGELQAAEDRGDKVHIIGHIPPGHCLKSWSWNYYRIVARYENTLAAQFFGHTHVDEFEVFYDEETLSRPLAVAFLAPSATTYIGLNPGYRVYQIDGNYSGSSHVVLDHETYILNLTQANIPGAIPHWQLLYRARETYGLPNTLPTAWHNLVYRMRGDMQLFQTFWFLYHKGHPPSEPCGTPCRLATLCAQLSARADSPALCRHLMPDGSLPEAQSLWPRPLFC
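Fluorogenic HMU-PC substrate (9 uM final) is turned over by placental ASM in 60 min at 37 C after a 10 min compound preincubation. Reaction ended by alkaline stop (pH 10), with fluorescence read at 386/447 nm.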
KB-3-1 tox: qHTS assay for MDR1-selective chemotherapeutics: Primary screen using the parental adenocarcinoma cell KB-3-1; Potency, µM (highest dose often 46.1 µM), actives largely listed as cytotoxic; KB-3-1 viability, CellTiter-Glo ATP luminescence, 72 h; 1.4% of 400,000 active; further: nearly all actives have a fitted effect of over 60% in size
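KB-3-1 cells, DMEM (no phenol red) + 10% FBS; compound by pin transfer, 72 h, 37 °C. Readout: CellTiter-Glo luminescence after 10 min. Data normalized, curve-fitted.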
KB-V1 MDR tox: qHTS assay for MDR1-selective chemotherapeutics: Primary screen using the drug-selected MDR subline cells KB-V1 | Potency, µM (top dose mostly 46.1 µM), usual class: cytotoxic | KB-V1 MDR cells viability, CellTiter-Glo, 72 h | AID 1347076, 2019 | 3.4% of 400,000 active; further: nearly all actives have a fitted effect of over 60% in size
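KB-V1 MDR subline cells in DMEM (phenol-red free, 10% FBS) exposed to compounds in qHTS concentration series for 72 h at 37 degrees C. Viability read by CellTiter-Glo luminescence; concentration-effect curves fitted after normalization and correction.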
Giardia kill: Small Molecules that selectively kill Giardia lamblia: qHTS. activity change, % at 7.66 µM, hits read low. Giardia lamblia trophozoite viability. 0.15% of 340,000 active. AID 540267, 2011; in the data active means activity change below about -80%; inconclusive means between about -30% and that limit;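 further: parasites exposed to compound for two days anaerobically before the ATP read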
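ATP-content bioluminescence gauges trophozoite survival. Cells (100/well) receive compound and incubate anaerobically for 48 hrs at 37 deg C; detection reagent follows for 15-30 min at room temperature.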
Large screens that a line does not name were inactive. In the library only some 6.9% were active in any assay of this set; here they are far more common. Unless noted, the call rests on the fitted dose curve; in most records, active means well fitted curve in the direction sought with a large enough effect; inconclusive means small, poorly fitted or top-dose-only effect, or another doubt; inactive means no such curve, though single readings can be large; an effect the other way counts as inactive or inconclusive.

Cc1c(C(=O)C(=O)N2c3ccc(F)cc3CCC2C)c2ccccc2n1C (centres undefined)	SW480 rereplic 7.31µM, MCF10A rereplic 2.59µM, KB-3-1 tox 2.91µM, KB-V1 MDR tox 2.91µM
Cc1cc(-c2ccc(C(C)C)c(S(=O)(=O)N3CCN(c4ccccn4)CC3)c2)on1	SW480 rereplic inconclusive, MCF10A rereplic 4.1µM, KB-3-1 tox inconclusive, KB-V1 MDR tox inconclusive
Cc1ccc(NC(=O)CN2C(=O)c3ccccc3Sc3ncccc32)c(C)c1	none (no result: SW480 rereplic, MCF10A rereplic, ASM inhibitor, Giardia kill)
N=c1c2c(ncn1Cc1ccco1)Oc1ccc3ccccc3c1C2c1ccccc1 (centres undefined)	SW480 rereplic inconclusive, MCF10A rereplic 16.4µM, KB-3-1 tox inconclusive, KB-V1 MDR tox 7.31µM
CCc1nn(CCCC(=O)NCc2ccccc2C)c(=O)c2cc3occc3n12	none
Cc1ccc2cccc(N=Cc3c(C)[nH]n(-c4ccccc4)c3=O)c2n1	SW480 rereplic 7.3µM, ASM inhibitor inconclusive, KB-V1 MDR tox 13µM
CC(=O)N(CCC(c1ccco1)C(C)C)Cc1ccc(Cl)cc1 (centres undefined)	MCF10A rereplic 4.1µM, KB-V1 MDR tox inconclusive
COc1cc(C(=O)NC(C)C2CC3CCC2C3)ccc1OC(F)F (centres undefined)	KB-V1 MDR tox 21µM
CCOC(=O)c1c(C)[nH]c(C)c1S(=O)(=O)N1CCCC(C(=O)Nc2ccccc2OCC)C1 (centres undefined)	none (no result: SW480 rereplic, MCF10A rereplic, ASM inhibitor, Giardia kill)
COc1ccc(/C=C/c2ccc(=O)n(Cc3ccccc3)n2)cc1	MCF10A rereplic 21µM, KB-V1 MDR tox inconclusive
O=C(Nc1ccc2c(c1)CCCN2C(=O)c1ccco1)c1cc([N+](=O)[O-])ccc1Cl	SW480 rereplic inconclusive, MCF10A rereplic inconclusive, KB-V1 MDR tox inconclusive
Cc1c(-c2nnc(SCC(=O)Nc3ccc(Br)cc3)o2)nnn1-c1ccc(F)cc1	none (no result: SW480 rereplic, MCF10A rereplic, ASM inhibitor, Giardia kill)
CCOC(=O)c1cc(C#N)c(Oc2ccc(F)cc2)nc1-c1ccccc1	KB-V1 MDR tox 9.2µM
Cc1nccn1CC(O)Cn1c2ccccc2c2ccccc21 (centres undefined)	MCF10A rereplic 20.6µM
CCCCn1c(CCl)nc2cc(S(=O)(=O)N3CCOCC3)ccc21	SW480 rereplic 13µM, MCF10A rereplic inconclusive, KB-3-1 tox inconclusive, KB-V1 MDR tox inconclusive
CCOC(=O)C1(Cc2cccc(F)c2)CCN(Cc2nc(CC)[nH]c2C)CC1	SW480 rereplic 5.8µM, MCF10A rereplic 13µM
CC(C)(C)C1CCc2c(sc(NC(=O)CSc3ncn[nH]3)c2C#N)C1 (centres undefined)	SW480 rereplic inconclusive, MCF10A rereplic inconclusive, KB-3-1 tox inconclusive, KB-V1 MDR tox 16.4µM
Cc1cc(C)cc(OCc2nc3ncc(Br)cc3[nH]2)c1	SW480 rereplic 5.2µM, MCF10A rereplic inconclusive, KB-3-1 tox 1.3µM, KB-V1 MDR tox 1µM
CCCN1CCN(CCCNC(=O)c2ccc3c(c2)sc2nc(-c4ccc(OCC)cc4)cn23)CC1	KB-3-1 tox 18µM, KB-V1 MDR tox inconclusive (no result: SW480 rereplic, MCF10A rereplic, ASM inhibitor, Giardia kill)
COCCN(C(=O)COC(=O)c1cccnc1SC)c1c(N)n(Cc2ccccc2)c(=O)[nH]c1=O	none
CC1=C(C(=O)O)N2C(=O)[C@@H](NC(=O)[C@@H](N)c3ccc(O)cc3)[C@@H]2SC1	none (no result: ASM inhibitor, KB-3-1 tox, KB-V1 MDR tox, Giardia kill)
O=C(OCC1OC(n2ncc(=O)[nH]c2=O)C(OC(=O)c2ccccc2)C1OC(=O)c1ccccc1)c1ccccc1 (centres undefined)	SW480 rereplic inconclusive, MCF10A rereplic inconclusive
Cc1ccc2nc(N/N=C/c3ccccc3C#N)nc(-c3ccccc3)c2c1	SW480 rereplic inconclusive, MCF10A rereplic 13µM, KB-V1 MDR tox inconclusive
COc1ccccc1NC(=O)c1ccc(-c2ccc(Br)cc2)o1	SW480 rereplic inconclusive, MCF10A rereplic inconclusive, KB-3-1 tox 5.8µM, KB-V1 MDR tox 3.26µM
CC1CCCCN1C(=O)CSc1nc2ccsc2c(=O)n1Cc1ccccn1 (centres undefined)	KB-V1 MDR tox 18.4µM
COc1cc(C(=O)C(=O)N2CCN(c3ccccc3)CC2)cc(OC)c1OC	KB-3-1 tox 21µM, KB-V1 MDR tox inconclusive (no result: SW480 rereplic, MCF10A rereplic, ASM inhibitor, Giardia kill)
COc1ccc(NC(=O)Cc2cccs2)cc1S(=O)(=O)N1CCCCC1	none
c1ccc2nc3c(nc2c1)[nH]c1ccccc13	none
CCN(CC)C(=O)Cn1c(=O)cc(C)c2c(C)nn(-c3cccc(Cl)c3C)c21	none (no result: SW480 rereplic, MCF10A rereplic, ASM inhibitor, Giardia kill)
O=C1N/C(=C/c2ccc(Br)cc2)C(O)=C1C=NCc1ccccc1	SW480 rereplic inconclusive, MCF10A rereplic inconclusive, KB-3-1 tox 4.61µM, KB-V1 MDR tox inconclusive
Cc1ccc(CN2CCN(/N=C/c3sccc3C)CC2)c(C)c1	KB-V1 MDR tox 15µM
COc1ccc(N/N=C(/C(C)=O)N2CCCc3ccccc32)cc1	KB-3-1 tox 21µM
COc1ccc(S(=O)(=O)N2CCCC(C(=O)Nc3cccnc3)C2)cc1Cl (centres undefined)	MCF10A rereplic inconclusive, KB-3-1 tox 16µM, KB-V1 MDR tox inconclusive
CCc1ccc(S(=O)(=O)/N=C2\C=C(Nc3ccc(C(=O)O)cc3)C(=O)c3ccccc32)cc1	SW480 rereplic 9.2µM, MCF10A rereplic 4.6µM, KB-3-1 tox inconclusive
O=C(C[N+]12CN3CN(CN(C3)C1)C2)c1ccc(-c2ccccc2)cc1	KB-3-1 tox inconclusive (no result: SW480 rereplic, MCF10A rereplic, ASM inhibitor, Giardia kill)
CC(C)(C)C(=O)Cn1c(=N)n(Cc2ccccc2)c2ccccc21	SW480 rereplic inconclusive, MCF10A rereplic 17.8µM, KB-3-1 tox inconclusive, KB-V1 MDR tox inconclusive
COCCNC(=O)c1cccc(Nc2nc(-c3ccccc3)c3cc(Cl)ccc3n2)c1	SW480 rereplic inconclusive, MCF10A rereplic 2.6µM, KB-3-1 tox 15µM, KB-V1 MDR tox inconclusive
CC(C)c1csc(CN2CCCC(CNC(=O)c3cccc4ccccc34)C2)n1 (centres undefined)	SW480 rereplic inconclusive, MCF10A rereplic inconclusive
COc1ccccc1C(=O)Nc1ccc2nc(SCC(=O)N(C)c3ccccc3)sc2c1	KB-3-1 tox inconclusive (no result: SW480 rereplic, MCF10A rereplic, ASM inhibitor, Giardia kill)
CCC(C)NC(=O)Cn1nc([N+](=O)[O-])c(Cl)c1C (centres undefined)	SW480 rereplic inconclusive
Cc1cc(C)cc(NC(=O)Nc2ccc(-n3ccc(C(F)(F)F)n3)cc2)c1	SW480 rereplic inconclusive, MCF10A rereplic 21µM
COc1cc(C2NC(=O)NC(C)=C2C(=O)OCc2ccc(C)cc2)cc(OC)c1O (centres undefined)	MCF10A rereplic 7.3µM
Cc1ccc(NC(=O)C2CCN(S(=O)(=O)c3ccc4c(c3)CC(C)N4C(=O)C3CCC3)CC2)nc1 (centres undefined)	KB-3-1 tox inconclusive, KB-V1 MDR tox inconclusive
O=C(NCC1CCCO1)c1ccc2c(=O)n(Cc3ccc(Cl)cc3)c(=S)[nH]c2c1 (centres undefined)	none
